40 sequences from the supplement of paper PMC6555819 can be followed below.

The test system of this test is VDR:RXRa (NR concentration 270 nM, RXRa partner concentration 90 nM). Nature of the test: PBM binding z-score (relative to random genomic background probes); higher = stronger binding; sequences stand for … in GC…GCGATTGACAGCGTAGAATGAAGG
As for the experimental part: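 Protein-binding microarray (Agilent 4x180K custom design, double-stranded 60-nt probes: 5' GC cap, 34-nt variable region, 24-nt constant primer region; full probe sequence given). Purified or IVT nuclear receptor:RXRα heterodimers (3:1 NR:RXRα, mostly 270:90 nM) or homodimers were incubated for 1 h in PBS with 2% milk and no ligand, then detected with Alexa488 antibodies. Fluorescence from o1-orientation probes (~5 replicates averaged) was converted to z-scores against 500 random hg19 background probes. Variable regions are seed direct-repeat (DR0–DR5) sites, all their single-nucleotide variants and half-site ablations.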
Consider CCTCGGAGGACAAGAGGAGGTCAGAGCTGCCAGA, for which the PBM binding z-score worked out at 1.48.
The result for ATCGAAAGGTGGAGGTGAGTATAGAGAAAGGGAA reads 0.346; that for ATCGAAAGGTCGACGTGAGTATAGAGAAAGGGAA, 2.53; that for CCTACTGGGCCATTCAGAGCTCATTGATCATATG, -0.707.
The result for CATACAGGGTCAGCTAAGCCAGAGTAGGGACGGC reads 2.69.
The value for ACTTACGGGTCAACGAGGTTATACCACGCGTATA was 7.92.
As to TCTATTAGTTGATGAGGGCAACCGAAACAGCGGA, the PBM binding z-score is 1.15.
The result for ATATGTAGGTTATCGAGTCATTCAGTTTGCGCAT reads 1.72.
The result for AAAGACAGGTGAGTGAAGGTAACTCAGCTGGACG reads -0.172; that for CCTATTAGTTGCCCATAAGGGCAACCGAAGCTCG, 0.653; that for TCTTGTAGATCAAGCAGATTAAGAAAGCCTGAGT, 0.437.
In turn, CCAACTGGGCCATTCAGAGGTCATTGATCATATG came in with a PBM binding z-score of 3.92.
The value for GCATATAGGTAATACAAGGTGCAAGTCCGATTGT was 0.355; that for CCTACTGGGACATTCAGAGGTCATTGATCATATG was 4.18.
The result for TCATCTAGGTAATACAGGTGAAAGTCGGCATCTA reads 0.916.
AGTCAAGGTTCAGGACGAGGTAACGTAAAGCACG registered a PBM binding z-score of 2.03.
Sequence CCTTACGGGTCACTGACAGGTTCTAGCATTTGGA showed a PBM binding z-score of 3.36.
ATCTCTAGGTAAAACTCAGTTCAGTGAAGAACGC showed a PBM binding z-score of 1.5.
Consider GGAACGAGGGCATTCGAGTAGATAGCATGGCGAT, for which the PBM binding z-score was found to be 0.958.
The result for CGTCCAAGGTCAATGCTAGGTCCGTGAAAGCATT reads 3.86.
The result for TTAGACAGGTGAAGGTAACTCAGGTACGCAGTCG reads 0.618.
The value for GCTGCTAGGTCAACTGATGGTCAGCTATAGCTCG was 1.82.
Sequence CCTGCTAGGTCATGGTCGGCTAATCTACAGTATG displayed a PBM binding z-score of 1.57.
The result for TAGCCTAGGTCATGGGCTAGTATACCACGCGAAC reads 1.72; that for TGTCAAAGTTCACAGGTAACGTAAGTATCCACAC, 4.54; that for ATATGTAGGTTACATTCGGGTCATTCAGGCTATG, 4.24.
AATACAGGGTCATCGTAGGCCAGACTACGCACAG yielded a PBM binding z-score of 5.11.
The value for CGAACTAGGTCAGAACAGGACAGTGACGGATGAT was 0.542; that for ATCTCTAGGTAAGACTCAGTTAAGTGAAGAACGC was 0.511; that for TATACAGAGTCAAAGGCCAGAGTACGAATGTCGA was 0.241.
The value for CGTCCAAGGTCAATGCTAAGTCAGTGAAAGCATT was 3.83.
As for TGTCAAAGTTCAAAGGTAACGAAAGTATCCACAC, the PBM binding z-score is 5.07.
The sequence CAGCCTCGGTCAGGGCCAGTATAGGAGGAACGTT showed a PBM binding z-score of -0.628.
As for ATCTCTAGGTTACCAAGTTCAGTGAATGCCGAAC, the PBM binding z-score was 5.85.
The result for TCATATCGGTAATACAGGTGAAAGTCGGCATCTA reads 0.66; that for CCAGACTGGTGAAAGGTAACTCAGTCTGGTACGC, -0.0185; that for GCATCTAGGTAATACAAGGTGAAAGTCCGATTGT, 0.32.
The value for CCGAGTAGGTAATGGGGCATTCAGGCAACGGTGA was -0.509.
As to CCTCGGAGGACAACAGAAGGTCAGAGCTGCCAGA, the PBM binding z-score amounted to 1.35.
Regarding GCTAGCAGGCCATTTGTGTCACTCAATGACGGGC, the PBM binding z-score was -0.481.
